For 24 compounds, activation factor and activity change, negative = activation results are on record in PubChem BioAssay AID434970 (Sanford-Burnham Center for Chemical Genomics, 2010).

Out of some 11,000 compounds screened, about 310 (2.8%) were called active. Rule as the data show it: active = activity change below about -85%; inactive = the rest. For the sample, actives were picked, then their nearest neighbours and some compounds at random.

This experiment has as its system intestinal alkaline phosphatase [Mus musculus]. The experiment is described as follows: mouse intestinal phosphatase enzyme activation – biochemical, luminescence, single concentration, confirmation (AID 434970). As to conditions: purified mouse IAP, CDP-Star luminescence, 30 min, at 10 µM; activation factor: measured here: IAP activation factor, stronger effect = higher value; activity change, negative = activation: stronger effect = lower value.
For `COc1cc(NC(=O)NCC2CCN(Cc3ccc(C)cc3)CC2)cc(OC)c1OC`, the activation factor was determined as 1.88 and the activity change, negative = activation was -88.3% (inactive).
Taken in the same sequence, the figures for `Cc1cc(C)nc(SCc2nnc(SCC(=O)Nc3ccccc3C)n2Cc2ccco2)n1` were 0.974 and 2.65% (inactive).
Turning to `c1ccc(-n2nnnc2SCc2cccc3nsnc23)cc1`, the activation factor was 0.908 and the activity change, negative = activation is 9.2% (inactive).
Regarding `CCOc1ccccc1NC(=O)C1CCCN(C(=O)Nc2ccccc2)C1` (stereo not drawn), the activation factor amounted to 0.961 and the activity change, negative = activation was 3.9% (inactive).
With `CC(C)c1ccc(NC(=O)C2CC(=O)Nc3nc4ccccc4n32)cc1` (stereo not drawn), the activation factor is 2.38 and the activity change, negative = activation is -138% (active).
As to `Cc1ccccc1NC(=O)CCN1CCN(Cc2ccccc2)CC1`, the activation factor came out at 1.13 and the activity change, negative = activation is -13.2% (inactive).
`CCCN1C2CCCC1CC(NC(=O)c1cc(OC)c(OC)c(OC)c1)C2` (stereo not drawn): the activation factor was determined as 0.893 and the activity change, negative = activation is 10.7% (inactive).
For `COc1ccc(OC)c(S(=O)(=O)n2nc(C)cc2C)c1`, the activation factor was found to be 1.08 and the activity change, negative = activation is -7.9% (inactive).
Consider `COc1ccc(NC(=O)CCS(=O)(=O)c2cccc3nonc23)c(OC)c1`, for which the activation factor worked out at 0.945 and the activity change, negative = activation is 5.5% (inactive).
For `Cc1cc(NC(=O)c2ccc(C)s2)n(-c2ccccc2)n1`, in that order: 1.01 and -0.8% (inactive).
As to `Cc1ccc(C(=O)NC(Cc2ccc(C(C)(C)C)cc2)C(=O)O)cc1` (stereo not drawn), the activation factor was determined as 1.03 and the activity change, negative = activation was -3.5% (inactive).
In the case of `N[C@@H](Cc1ccccc1)c1nnc2sc(SCc3ccccc3)nn12`, the activation factor is 0.972 and the activity change, negative = activation was 2.75% (inactive).
For `CS(=O)(=O)Nc1ccccc1C(=O)c1ccccc1`, the activation factor was 1.04 and the activity change, negative = activation is -3.7% (inactive).
In the case of `C#CCOCCOCCOCCNc1nc(N2CCN(C(=O)CCCCCCCCCCNC(=O)Cn3cc(CCCCCN)nn3)CC2)nc(N2CCN(C(=O)CCCCCCCCCCNC(=O)[C@H]([C@@H](C)CC)n3cc(CCCCCN)nn3)CC2)n1`, the activation factor is 3.67 and the activity change, negative = activation is -267% (active).
Regarding `COc1ccc(S(=O)(=O)N(C)C[C@H]2Oc3ccc(NC(=O)Nc4ccccc4)cc3C(=O)N([C@H](C)CO)C[C@@H]2C)cc1`, the activation factor is 2.15 and the activity change, negative = activation is -115% (active).
Regarding `O=C(c1ccc(F)cc1)N1CCN(c2cc(=O)[nH]nc2-c2ccccc2)CC1`, the activation factor was found to be 1.17 and the activity change, negative = activation was -17.4% (inactive).
`CCOc1ccc(C2C(C#N)=C(N)N(c3sc4c(c3C#N)CCCC4)C3=C2C(=O)CCC3)cc1` (stereo not drawn): the activation factor is 0.903 and the activity change, negative = activation was 9.65% (inactive).
Taken in the same sequence, the figures for `CCCCNC(=O)C(C)N(CCN(C)C)C(=O)CCCN1C(=O)NC(c2ccc(Cl)cc2)C(C(=O)OCc2ccccc2)=C1C` (stereo not drawn) were 1.19 and -18.9% (inactive).
Turning to `CCCCNc1nc2c(c(=O)n(C)c(=O)n2C)n1Cc1cccc(OC)c1`, the activation factor worked out at 1.04 and the activity change, negative = activation was -4.2% (inactive).
For `CCn1c(CNc2ccc(OC)cc2)nnc1SCC(=O)Nc1ccc(F)cc1`, in that order: 1.08 and -7.7% (inactive).
For `O=C(Nc1c(-c2ccccc2)nc2sccn12)c1ccccc1`, in that order: 0.907 and 9.25% (inactive).
For the compound `Cc1ccc(NC(=O)CN(C)C(=O)CCCN2C(=O)c3ccccc3C2=O)cc1`, the activation factor is 1.04 and the activity change, negative = activation was -3.95% (inactive).
Take `C[C@@H]1CN([C@@H](C)CO)C(=O)c2cccc(NC(=O)Nc3ccc(F)cc3)c2O[C@@H]1CN(C)Cc1ccc(Oc2ccccc2)cc1`: the activation factor is 2.17 and the activity change, negative = activation is -117% (active).
Regarding `NCCCCCc1nnc(SCC(=O)c2ccc(Cl)cc2)o1`, the activation factor was 1.08 and the activity change, negative = activation is -7.9% (inactive).
